Pol beta inh = qHTS Assay for Inhibitors of DNA Polymerase Beta | Pol beta primer extension/strand displacement, fluorescence kinetic | Potency, µM (highest dose often 114 µM), actives largely listed as inhibitors | actives 1.3% (n = 340,000) | AID 485314, 2010
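Pol beta (10 nM) was preincubated with compound for 15 min at room temperature. The reaction was then started with 50 nM substrate and read immediately and after a further 10 min at room temperature.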
POLH inh = qHTS for Inhibitors of Polymerase Eta. DNA polymerase eta (Homo sapiens), Q9Y253. recombinant Pol eta, fluorescent DNA replication assay. Potency, µM (titrated, usually from 114 µM), most hits filed as inhibitors. actives 1.2% (n = 390,000)
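Pol eta at 10 nM preincubated with compounds 15 min at room temperature; reaction started with fluorescent substrate (50 nM final) and read kinetically at 0 and 10 min.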
PI5P4Ka inh = qHTS for Inhibitors of phosphatidylinositol 5-phosphate 4-kinase (PI5P4K) | Phosphatidylinositol 5-phosphate 4-kinase type-2 alpha (Homo sapiens), P48426 | PI5P4Kalpha enzyme, ADP-Glo luminescence, 60 min; active compounds read low | max response, % | actives 1.2% (n = 330,000) | AID 652105, 2013; active = max response of -50% or lower; inconclusive = between -30% and -50%; inactive = -30% or higher; note: value at the top dose of about 77 µM
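Reactions run in 0.038 M HEPES pH 7.4, 0.28 mM EGTA, 0.1% CHAPS and 5% DMSO, with PI5P4Kalpha, substrate, compound and 5 microM ATP final, one hour at room temperature. Readout is ADP-Glo luminescence.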
WRN helicase inh = qHTS for Inhibitors of WRN Helicase; Bifunctional 3'-5' exonuclease/ATP-dependent helicase WRN (Homo sapiens), Q14191; WRN helicase unwinding, fluorescent forked duplex, kinetic; Potency, µM (top dose mostly 114 µM), hits mostly inhibitors; actives 0.46% (n = 360,000); AID 651768, 2012; note: nearly all actives have a fitted effect of over 55% in size
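Primary qHTS, 1536-well format. 20 nM WRN + compound, 15 min RT; start with 100 nM forked fluorophore/quencher duplex, 2 mM ATP (final); kinetic read ex 525/em 598 nm.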
Pol kappa inh = qHTS for Inhibitors of Polymerase Kappa | DNA polymerase kappa (Homo sapiens), Q9UBT6 | purified Pol kappa, fluorescent DNA synthesis assay, 10 min | Potency, µM (titrated, usually from 107 µM), most hits filed as inhibitors | actives 0.53% (n = 400,000) | AID 588579, 2011
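10 nM Pol kappa was preincubated with compounds for 15 min at room temperature. Reaction started with 50 nM (final) substrate. Fluorescence read kinetically at 0 and 10 min.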
POLI inh = qHTS for Inhibitors of Polymerase Iota; Pol iota fluorescent replication assay, 10 min; Potency, µM (top dose mostly 115 µM), most hits filed as inhibitors; actives 1% (n = 390,000); AID 588590, 2011
Target sequence (Q9UNA4 whole entry, looked up): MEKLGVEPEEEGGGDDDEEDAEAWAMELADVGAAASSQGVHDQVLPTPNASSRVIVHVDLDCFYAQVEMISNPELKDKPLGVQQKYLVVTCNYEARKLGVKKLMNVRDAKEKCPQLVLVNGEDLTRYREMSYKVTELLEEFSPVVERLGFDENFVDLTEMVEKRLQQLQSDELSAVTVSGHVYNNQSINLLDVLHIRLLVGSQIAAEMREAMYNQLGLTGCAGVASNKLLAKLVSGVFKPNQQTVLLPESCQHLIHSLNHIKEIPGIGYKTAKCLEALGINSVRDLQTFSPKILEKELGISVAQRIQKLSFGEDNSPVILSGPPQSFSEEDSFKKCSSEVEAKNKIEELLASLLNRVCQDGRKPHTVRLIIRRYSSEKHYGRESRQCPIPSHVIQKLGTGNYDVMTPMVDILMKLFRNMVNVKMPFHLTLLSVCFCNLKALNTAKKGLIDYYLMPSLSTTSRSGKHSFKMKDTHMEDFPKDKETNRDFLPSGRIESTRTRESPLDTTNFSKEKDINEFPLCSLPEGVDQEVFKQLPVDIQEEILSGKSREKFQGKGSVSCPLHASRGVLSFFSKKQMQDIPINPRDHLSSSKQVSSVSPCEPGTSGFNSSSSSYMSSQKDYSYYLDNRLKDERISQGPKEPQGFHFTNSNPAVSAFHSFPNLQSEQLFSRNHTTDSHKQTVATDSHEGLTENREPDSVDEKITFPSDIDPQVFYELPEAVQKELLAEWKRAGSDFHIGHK
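Fluorescent replication assay read twice, at 0 min and 10 min after adding 50 nM (final) substrate. Enzyme (10 nM) and compounds were first incubated 15 min at room temperature; enzyme-free buffer wells were negative controls.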
Hits are given with their value; [ ] = another dose, or the depositor's remark. Shown are actives, neighbours in structure and some others; about 2.8% of the full set was active somewhere. Unless noted, calls come from the whole dose curve; as a rule, active = well fitted curve in the direction sought with a large enough effect; inconclusive = small, poorly fitted or top-dose-only effect, or another doubt; inactive = no such curve, though single readings can be large; an effect the other way counts as inactive or inconclusive.

How did COc1ccc(NC(=O)CN(C)S(=O)(=O)c2ccc3[nH]c4c(c3c2)CCCC4)cc1Cl do in these assays?
Pol beta inh: inactive; POLH inh: inactive; Pol kappa inh: inactive; POLI inh: inactive

Results for COc1cccc(C(=O)NCC2CCN(c3ccc(S(=O)(=O)N4CCOCC4)cc3)CC2)c1 ?
Pol beta inh: 40µM; POLH inh: inactive; PI5P4Ka inh: inactive; WRN helicase inh: inactive; Pol kappa inh: inactive; POLI inh: inactive

What do the screens show for `CCCC(CCC(=O)Nc1cc([N+](=O)[O-])ccc1O)C(=O)O` (stereo unspecified)?
Pol beta inh: 22µM; POLH inh: inactive; PI5P4Ka inh: inactive; WRN helicase inh: inactive; Pol kappa inh: inactive; POLI inh: inactive

How did O=C(C1CCC1)N1CCC(O)(c2cccc(F)c2)CC1 do in these assays?
Pol beta inh: inactive; POLH inh: inactive; PI5P4Ka inh: inactive; WRN helicase inh: inactive; Pol kappa inh: inactive; POLI inh: inactive

How did Cc1ccc(NS(=O)(=O)c2c(C)[nH]c(C)c2C(=O)N2CCCCC2)cc1Cl do in these assays?
Pol beta inh: inactive; POLH inh: inactive; PI5P4Ka inh: inactive; WRN helicase inh: inactive; Pol kappa inh: inactive; POLI inh: inactive

What do the screens show for `C#CCNC(=O)C1=C[C@@H](c2ccc(C#C)cc2)C[C@@H](OCCCCO)O1`?
POLH inh: 25µM; PI5P4Ka inh: -56; WRN helicase inh: inactive; Pol kappa inh: inconclusive; POLI inh: 50µM

What do the screens show for `CC[C@H](C)[C@@H]1NC(=O)[C@H](Cc2ccc(O)cc2)NC(=O)[C@@H](N)CSSC[C@@H](C(=O)N2CCC[C@H]2C(=O)N[C@@H](CC(C)C)C(=O)NCC(N)=O)NC(=O)[C@H](CC(N)=O)NC(=O)[C@H](CCC(N)=O)NC1=O`?
Pol kappa inh: inactive[12 µM]

Results for NC(N)=Nc1ccc(/C=C2\C=Cc3ccccc32)cc1 ?
Pol kappa inh: inactive; POLI inh: inactive

How did Cc1ccc(/C=C/C(=O)OCC(=O)c2ccc3c(c2)NC(=O)CO3)o1 do in these assays?
POLH inh: inactive; PI5P4Ka inh: inactive; WRN helicase inh: inactive; Pol kappa inh: inactive; POLI inh: inactive

What do the screens show for `COc1ccc(N2CCN(C(=O)NC3CCCCC3)CC2)cc1`?
Pol beta inh: inactive; POLH inh: inconclusive; PI5P4Ka inh: inactive; WRN helicase inh: inactive; Pol kappa inh: inactive; POLI inh: 89µM

What do the screens show for `O=C(CCC(=O)Nc1ccc(Cl)cc1Cl)N/N=C/c1ccc([N+](=O)[O-])o1`?
Pol beta inh: inactive; POLH inh: inactive; PI5P4Ka inh: inactive; WRN helicase inh: inactive[11.6 µM]; Pol kappa inh: inactive; POLI inh: 56µM

Results for COc1ccccc1N(C(=O)CCl)c1cn(C(C)=O)c2ccccc12 ?
Pol beta inh: inactive; POLH inh: 45µM; PI5P4Ka inh: inactive; WRN helicase inh: inactive; Pol kappa inh: inactive; POLI inh: inactive

Results for Cc1ccc2c(c1)c1nnc(SCC(=O)Nc3cccc(Cl)c3C)nc1n2CC(=O)O ?
Pol beta inh: 22µM; POLH inh: 79µM; PI5P4Ka inh: inactive; WRN helicase inh: inconclusive; Pol kappa inh: inactive; POLI inh: inactive

Results for Cc1cccc(C(=O)N/N=C/c2ccoc2)c1 ?
Pol beta inh: 25µM; POLH inh: inconclusive; PI5P4Ka inh: inconclusive; WRN helicase inh: inactive[11.6 µM]; Pol kappa inh: inconclusive; POLI inh: inconclusive

How did COc1ccc(CCNC(=O)C(=O)NCC(c2cccs2)S(=O)(=O)c2ccccc2)cc1 (stereo unspecified) do in these assays?
Pol beta inh: inconclusive; POLH inh: inactive; Pol kappa inh: inactive; POLI inh: 89µM

What do the screens show for `N/C(=N\OC(=O)c1ccc(Br)cc1)c1cccc([N+](=O)[O-])c1`?
Pol beta inh: 18µM; POLH inh: inactive; PI5P4Ka inh: inactive; WRN helicase inh: inactive; Pol kappa inh: inactive; POLI inh: inconclusive

Results for COc1ccccc1CNC(=O)c1ccc(CS(=O)(=O)c2ccc(C)cc2)o1 ?
Pol beta inh: 89.1µM; POLH inh: 44.7µM; PI5P4Ka inh: inactive; WRN helicase inh: inactive; Pol kappa inh: inconclusive; POLI inh: 70.8µM

Screening results as filed in PubChem BioAssay.
